From the supplement of paper PMC6555819

Key:
Experiment in all cases: PBM binding z-score (relative to random genomic background probes); higher = stronger binding; sequences stand for … in GC…GCGATTGACAGCGTAGAATGAAGG
[1] = test system: RARb homodimer (NR concentration 270 nM)
In short: (§1)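 Probes were double-stranded and carried 34-nt variable regions with direct-repeat seeds, single-nucleotide variants, half-site ablations and random human genomic background sequences, printed on custom Agilent 4×180K protein-binding microarrays. Arrays were incubated 1 h with ligand-free nuclear receptor dimers in PBS pH 7.4, 2% milk, 0.02% Triton X-100, 1 mM DTT, 0.2 mg/mL BSA and 0.4 mg/ml salmon testes DNA. Antibodies against each partner (one per run) detected binding, and scanned fluorescence was regression-normalized. Binding z-scores use the random background probes as reference.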

[2] = test system: RARg:RXRa (NR concentration 270 nM, RXRa partner concentration 90 nM)
In short: as §1

[3] = test system: RARg homodimer (NR concentration 270 nM)
In short: as §1

[4] = test system: RXRa DBDmut IVT, anti-RXR (DBD mutation: RXRa K156A/R161A, NR concentration 90 nM)
In short: as §1

[5] = test system: RXRa homodimer (NR concentration 180 nM)
In short: as §1

[6] = test system: THRa:RXRa (NR concentration 90 nM, RXRa partner concentration 90 nM)
In short: as §1

[7] = test system: THRa homodimer (NR concentration 90 nM)
In short: as §1

[8] = test system: VDR homodimer (NR concentration 270 nM)
In short: as §1

Row | Sequence | PBM binding z-score [1] | PBM binding z-score [2] | PBM binding z-score [3] | PBM binding z-score [4] | PBM binding z-score [5] | PBM binding z-score [6] | PBM binding z-score [7] | PBM binding z-score [8]
1 | TGAAAGAGGTTAAAGATCAGGGAACGTGGCGTCG | 1.1 | 2.9 | 1.68 | 0.56 | 4.19 | 1.63 | -0.693 | 0.28
2 | CTCGAAAGGTCGTGCTCAGGAGAGTATACCAAAC | 2.52 | 4.36 | 4.09 | 1.88 | 5.03 | 2.64 | 0.423 | 1.36
3 | CCTTACGGGTCACTGACAGTTTATAGCATTTGGA | 3.2 | 5.31 | 4.77 | 2.11 | 5.48 | 2.74 | 0.505 | 1.42
4 | CGGCCAAGGTCATAGGAGGTCAGTGAAGACAGAT | 5.15 | 6.78 | 7.19 | 3.51 | 6.42 | 5.33 | 2.88 | 4.3
5 | TGAATGGGGTTATAAGATCAGGGAACGTTGCAAA | 1.49 | 2.3 | 0.965 | 1.6 | 3.95 | 2.45 | 1 | 1.23
6 | CTGCCTAGGTCAGGGCCAGTATAGGAGGAACGTT | 2.43 | 2.85 | 3.61 | -0.445 | 1.25 | 1.88 | 0.182 | -0.173
7 | CCTACCGGGCCAAAGGTCATTGATTCCAATGCTC | 4.57 | 5.86 | 4.58 | 0.593 | 6.64 | 3.68 | 1.12 | 2.38
8 | AGAACGAGGGAACGCTGAGTTGATAGCAGAGTAG | -0.725 | -0.0293 | 0.175 | -0.477 | -0.0289 | -0.362 | -1.15 | 0.248
9 | CGAACTATGTCATTGACAGGACAGTGAATAGTAA | 0.32 | 0.772 | 0.637 | 0.491 | 0.127 | 0.297 | -0.398 | 0.0338
10 | CAGCCTATGTCAGGGCCAGTATAGGAGGAACGTT | 0.243 | 0.116 | 0.219 | -0.685 | -0.248 | -0.329 | -0.168 | -0.529
11 | ACTAGCAGGCCAAGTTCGGGTCACTCAAACAAAG | 2.96 | 3.14 | 2.14 | 0.623 | 1.81 | 3.55 | 2.61 | 2.1
12 | TCGAGTAGGTTACCAATGGGGCATTCAACTTTCT | 1.11 | 1.49 | 0.547 | 0.496 | 1.01 | 0.551 | -0.246 | -0.194
13 | CCGACTGGGGCATAAGGTTACCTTAAGCCAGCCC | 1.66 | 1.26 | 0.711 | -0.657 | 0.903 | 2.3 | 2.31 | -0.441
14 | ATCGAAAGGTCGTGATGTGAGTATACAGAAAGGC | 2.33 | 3.91 | 3.35 | 1.1 | 4.56 | 2.34 | 0.0191 | 0.997
15 | CCTAGTTGGTCTGGAGGTCACACACCGGATATGA | 4.22 | 4.49 | 3.84 | 0.895 | 4.63 | 3.67 | 2.69 | 2.97
16 | TCTAGCAGGCCAGAGGGTCGCTCAAGAGGTACGG | 0.452 | 0.125 | 0.0431 | -0.342 | 0.375 | -0.276 | -1.24 | -0.526
17 | TCTTGAAGATCAAGCAGGTTAAGAAAGCCTGAGT | -0.113 | -0.172 | -0.516 | 0.456 | 0.318 | 0.216 | -0.679 | -0.115

Row | Sequence | PBM binding z-score [1] | PBM binding z-score [2] | PBM binding z-score [3] | PBM binding z-score [4] | PBM binding z-score [5] | PBM binding z-score [6] | PBM binding z-score [7] | PBM binding z-score [8]
18 | CGAACTAGGTCATCCAGGACAGTGCATACATTGA | 3.21 | 4.04 | 4.52 | 2.45 | 2.88 | 3.65 | 2.06 | 2.29
19 | CGTCCAAGGTCATAGGAGCTCAGTGAAGACAGAT | 3.58 | 5.66 | 5.78 | 3.96 | 5.68 | 4.03 | 2.37 | 2.47
20 | GCATATAGGTAAGACAAGGTGAAAGTCCGATTGT | 0.617 | 0.376 | 0.405 | 0.267 | 0.545 | 3.81 | 0.676 | -0.12
21 | CCTACAGGGCCATCAGGTCATTGATATCAACGTT | 2.75 | 2.63 | 2.35 | 0.562 | 1.63 | 3.26 | 2.79 | 1.45
22 | CCTCGGAGGACAACAGGAGGTCACAGCTGCCAGA | 4.25 | 4.52 | 3.89 | 0.736 | 3.9 | 3.81 | 2.24 | 2.42
23 | CGAACGAGGGCGTGAGTTGATAGCAAATGCCGAT | -0.277 | 0.0501 | -0.0612 | 1.36 | 0.221 | 0.142 | -0.691 | 0.785
24 | TCGAGTAGGTTAGGGACATTCAGAATGGCGTCGA | 0.458 | 0.15 | 0.37 | 0.229 | 0.221 | 2 | 0.953 | 0.358
25 | TAGTCTAGGTCATGCGGGCCAGTATAGTGTCGGC | 3.13 | 3.77 | 4.69 | 0.748 | 3.08 | 3.29 | 1.67 | 0.86
26 | TAGCCTAGGTCATTCAGGGGCCAGTAAAGAAAGC | 3.38 | 6.24 | 4.69 | 1.5 | 3.27 | 3.63 | 0.491 | 1.24
27 | TAATATAGGTAAAGGTGAAAGTCGAACGATATGA | 1.71 | 1.62 | 1.66 | -0.417 | 2.32 | 1.45 | 0.232 | 0.489
28 | GTACCAAGGTGGATAGGTCGTTGATGAGTAGGCG | 0.625 | 0.328 | 0.275 | -0.726 | 0.461 | -0.0275 | -0.612 | -0.371
29 | CATACAGGGTCTGCTAGGCCAGAGTAGGGACGGC | -0.0672 | -0.0355 | 0.276 | -0.952 | 0.034 | 0.13 | -0.32 | -0.486
30 | TGAATGAGGGTATAAGATCAGGGAACGTTGCAAA | -0.0361 | 0.617 | 0.546 | -0.155 | 0.383 | 0.461 | -0.277 | 0.159
31 | CGTCCAAGGTCATAGGAGGTCAGTGTAGACAGAT | 5.63 | 6.73 | 7.24 | 3.82 | 6.53 | 5.46 | 3.59 | 4.71
32 | TTACCAAGGTGAGCTGATGTCGTTGATCCAACTC | 0.273 | 0.225 | 0.147 | -0.369 | 0.239 | 1.48 | 0.0669 | -0.492
33 | ACAGATAGGTGAGTGAAGGTAACTCAGCTGGACG | 0.126 | 0.246 | 0.547 | -0.347 | 0.347 | 1.65 | -0.341 | -0.149
34 | CCTAGTTGGTCAGGAGGTCACAGACCGGATATGA | 4.29 | 5.27 | 4.13 | 0.184 | 5.2 | 3.57 | 2.15 | 2.05
